Test [1] can be described thus: P. berghei load reduction in hepatocytes – cell-based, HepG2, luciferase luminescence, HepG2 viability, primary screen (AID 624349; in the data active = parasite load remaining mostly below about 12%, no sharp cut-off; inactive = mostly above about 10%;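 also: 100% = mean of DMSO negative control wells on the same plate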). The following applies: P. berghei liver stage in HepG2, luciferase luminescence, concentration not given here; parasite load remaining: stronger effect = lower value; viability: measured here: HepG2 viability without parasites.
Test [2] in a line: signal quenchers or enhancers, Cy5 substrate/SSB – biochemical, NIH Clinical Collection, E. coli SSB, artefact control for HCV NS3 helicase inhibitor project (AID 743268). The following applies: Cy5-oligo bound E. coli SSB, fluorescence interference.
The subject of test [3] is Hepatitis C virus NS3 helicase. Kind of test: blockers of NS3h binding to DNA – biochemical, fluorescence polarization, NIH Clinical Collection, primary screen (AID 743270). The following applies: NS3 helicase binding to Cy5-dT15 DNA, stronger effect = higher value, concentration not given here. On the technique in general: Fluorescence polarisation rises when a labelled molecule tumbles more slowly, as on binding a larger partner.

For test [4], the target named is Single-stranded DNA-binding protein (Escherichia coli (strain K12)) (UniProt P0AGE0). Kind of test: SSB-ssDNA binding inhibitors – biochemical, fluorescence polarization, NIH Clinical Collection, counter-screen for HCV NS3 helicase inhibitor project (AID 743271; in the data active = inhibition above about 28%). The following applies: E. coli SSB-DNA binding, stronger effect = higher value, concentration not given here.
The nature of test [5]: compounds distorting NS3 helicase fluorescence signal – biochemical, NIH Clinical Collection, artefact control for HCV NS3 helicase inhibitor project (AID 743272).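 Also: HCV NS3 helicase with a Cy5 labelled single stranded DNA probe.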 Particulars: fluorescence interference counterscreen, HCV NS3 helicase assay; stronger effect = lower value. On the technique in general: Counterscreens check selectivity or assay interference.
The test system of test [6] is Neuropilin-2 / VEGF-C interaction (human). The test is described as follows: small molecules blocking Neuropilin-2/VEGF-C interaction – biochemical, microplate binding format, z-score (AID 743281). Particulars: microplate NRP2/VEGF-C binding assay; stronger effect = lower value.
Test [7] deals with 6-phosphogluconate dehydrogenase, decarboxylating (Homo sapiens) (UniProt P52209). The test is described as follows: inhibition of human phosphogluconate dehydrogenase – biochemical, recombinant enzyme, NADPH absorbance, primary screen (AID 1159550;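 active = at least 20% inhibition of 6-phosphogluconate dehydrogenase activity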). Particulars: recombinant 6PGD, NADPH absorbance 341 nm; at 10 µM; stronger effect = higher value.
Test [8] is described as follows: modulation of C. elegans fzo-1 (AID 1259413).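 Also: fzo-1 mutant C. elegans worms in liquid wells.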 The following applies: C. elegans fzo-1 modulator screen, mean read-out; stronger effect = higher value.
A short description of test [9]: viability loss with induced miR-34 in A549 – imaging, A549 dox-inducible miR-34, nuclei and caspase counts, primary screen (AID 1347080;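 active = compounds whose cell count with miR-34 switched on is under 0.7 times the count with it off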). The following applies: A549 miR-34 inducible, Hoechst nuclei count, 48 h.
Test [10] is described as follows: galactose survival enhancers in mitochondrial complex I cybrids – cell-based, galactose medium, ATP luminescence, primary screen (AID 1645843;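 active = z-score of at least 1.8 in each of two replicates, scored against plate mean and spread of sample wells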;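 also: positive z means more ATP and so rescue of galactose-driven cybrid death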). Particulars: complex I mutant cybrid cells, 72 h, stronger effect = higher value.
Another test relates to F380Y. Kind of test: BK channel mutant inhibitors and activators – cell-based, U2OS BacMam, thallium flux, beta subunits, selectivity assay, profiling panel (AID 1259406;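 active = thallium flux through the channel raised or lowered by more than 3 SD from vehicle-only wells, actives on both sides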;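 also: initial slope of Thallos dye fluorescence rise after thallium is added; log ratio against the mean of 0.3% DMSO vehicle wells on the same plate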). The following applies: U2OS BacMam BK variants, at 30 µM.
For another test, the system named is F380Y/beta1. The test is described as above. Particulars: U2OS BacMam BK variants, at 30 µM.
The test system of another test is F380Y/beta2Delta. The test is described as above. Particulars: U2OS BacMam BK variants, at 30 µM.
The test system of another test is F380Y/beta4. The test is described as above. Particulars: U2OS BacMam BK variants, at 30 µM.
For test [11], the target named is Calcium-activated potassium channel subunit alpha-1 (Homo sapiens) + Leucine-rich repeat-containing protein 26 (Homo sapiens) (UniProt Q12791+Q2I0M4). The test is described as above. Particulars: U2OS BacMam BK variants, F380Y/Slo1WT/gamma1, at 30 µM.
For a further test, the system named is R275C. Described as above. The following applies: U2OS BacMam BK variants, at 30 µM.
The subject of a further test is R275C/beta1. The test is described as above. Particulars: U2OS BacMam BK variants, at 30 µM.
Another test relates to R275C/beta2Delta. Described as above. The following applies: U2OS BacMam BK variants, at 30 µM.
The next test concerns R275C/beta4. The description is as above. The following applies: U2OS BacMam BK variants, at 30 µM.
For another test, the system named is R275C/Slo1WT/beta2. The test is described as above. Particulars: U2OS BacMam BK variants, at 30 µM.
The nature of test [12]: compounds altering circadian rhythm period length – cell-based, LOPAC library, luminescence reporter (AID 2774).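 Also: values are relative to mean of DMSO wells on each plate.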 Particulars: circadian reporter cells, at 7 µM, actives lie on both sides.
A short description of test [13]: compounds altering viability of human ES cells (AID 493140).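 Also: cells exposed to compounds for four days before counting.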 The following applies: human embryonic stem cell survival screen; stronger effect = higher value.
Test [14] deals with Hepatitis C virus NS3 helicase. Kind of test: blockers of NS3h binding to ssDNA – biochemical, fluorescence polarization, LOPAC1280 library, primary screen (AID 687035; in the data active = inhibition above about 37%). Particulars: Purified HCV NS3 helicase, Cy5-dT15 ssDNA binding fluorescence polarization; stronger effect = higher value; concentration not given here.
Test [15] in a line: compounds altering Cy5-DNA-NS3h complex signal – biochemical, LOPAC1280, artefact control for HCV NS3 helicase inhibitor project (AID 687037). Particulars: Cy5-DNA-NS3h complex fluorescence interference counterscreen.
A short description of test [16]: EMT-state selective cytotoxicity in co-culture – imaging, PC-3E GFP, TEM4-18 mCherry, primary screen (AID 1345086;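 active = compounds killing one labelled cell type while sparing the other, by normalised counts and ratio limits, not self-fluorescent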;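 also: cells exposed to compound for 72 h before imaging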;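 as to red/green cell ratio (normalised): normalised mesenchymal count divided by normalised epithelial count so high means epithelial killing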). Particulars: PC-3E GFP / TEM4-18 mCherry co-culture, imaging cell counts, at 1 µM.
The test system of test [17] is Aerobactin synthetase IucA (Klebsiella pneumoniae). Kind of test: inhibition of K. pneumoniae IucA enzyme – biochemical, Tocris library, absorbance (AID 1345561).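 Also: 100% = enzyme without compound and 0% = no enzyme.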 The following applies: purified IucA enzyme assay, absorbance (OD) read-out; stronger effect = lower value;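 tested at 8 µM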.
The test system of test [18] is Aerobactin synthetase IucA (Klebsiella pneumoniae hvKP1). The test is described as follows: IucA enzyme inhibition, primary screen, biochemical, Spectrum library (AID 1346200).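 Also: 100% = wells without compound and 0% = wells lacking enzyme.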 Particulars: malachite green pyrophosphate, A620, at 8 µM, stronger effect = lower value.
The subject of test [19] is Aerobactin synthetase IucA (Klebsiella pneumoniae, hypervirulent). Kind of test: biochemical IucA inhibition screen of LOPAC library by absorbance (AID 1346212).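 Also: 100% = no compound wells and 0% = no enzyme wells.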 The following applies: IucA enzyme assay, absorbance (OD) readout; stronger effect = lower value;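 tested at 8 µM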.
Test [20] in a line: blockers of cellular phospholipid synthesis – cell-based, LOPAC library, screen 4, primary screen (AID 1347384). Particulars: animal cells, phospholipid biosynthesis inhibition screen; at 10 µM.
Test [21] has as its target Mitogen-activated protein kinase 7 (Homo sapiens) (UniProt Q13164). The test is described as follows: Gal4-ERK5 driven luciferase induction – cell-based, HTS, primary screen (AID 1508626;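 active = luciferase signal above three times the same-plate solvent-only control wells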;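 also: luciferase driven by Gal4-ERK5 fusion binding five Gal4 sites before minimal TATA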). Particulars: HeLa Gal4-ERK5 transactivation, 18 h, at 5 µM, stronger effect = higher value.
The mark [22] stands for this setting: measured here: relative caspase fold change +Dox/-Dox.
The mark [23] stands for this setting: measured here: total cells with miR-34 induction, stronger effect = lower value.
Setting [24] is: measured here: total cells without miR-34 induction.

Where “and” joins values, the source holds several entries; their conditions need not be identical. Equal entries are not always repeated. Calls of active or inactive are those of the source. Unless noted, no rule for the calls is given here.

Sequence of 6-phosphogluconate dehydrogenase, decarboxylating (Homo sapiens) (P52209 whole entry, looked up): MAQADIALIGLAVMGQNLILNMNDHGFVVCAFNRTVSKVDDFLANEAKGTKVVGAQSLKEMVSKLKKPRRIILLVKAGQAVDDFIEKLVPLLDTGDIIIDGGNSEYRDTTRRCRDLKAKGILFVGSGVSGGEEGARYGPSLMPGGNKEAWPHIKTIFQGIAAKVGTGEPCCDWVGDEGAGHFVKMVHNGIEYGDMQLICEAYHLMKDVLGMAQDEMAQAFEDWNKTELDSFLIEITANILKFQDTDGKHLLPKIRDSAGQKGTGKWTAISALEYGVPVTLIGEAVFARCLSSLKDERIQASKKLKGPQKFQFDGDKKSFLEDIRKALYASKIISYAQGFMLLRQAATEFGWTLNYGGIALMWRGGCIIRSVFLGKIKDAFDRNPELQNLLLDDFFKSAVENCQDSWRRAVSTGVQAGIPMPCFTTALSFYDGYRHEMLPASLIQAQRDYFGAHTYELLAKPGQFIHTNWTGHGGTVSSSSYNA
Sequence of Calcium-activated potassium channel subunit alpha-1 (Homo sapiens) + Leucine-rich repeat-containing protein 26 (Homo sapiens) (Q2I0M4 whole entry, looked up, one chain of several): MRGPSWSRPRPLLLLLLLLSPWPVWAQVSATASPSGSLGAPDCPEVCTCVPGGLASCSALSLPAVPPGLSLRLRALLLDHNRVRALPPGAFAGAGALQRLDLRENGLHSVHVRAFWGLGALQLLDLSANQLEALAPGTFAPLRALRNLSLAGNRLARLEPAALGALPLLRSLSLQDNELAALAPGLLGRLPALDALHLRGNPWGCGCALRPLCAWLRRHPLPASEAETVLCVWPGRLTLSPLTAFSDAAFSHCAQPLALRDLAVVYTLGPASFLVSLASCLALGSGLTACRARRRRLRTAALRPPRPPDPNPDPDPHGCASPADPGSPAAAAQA
Sequence of Mitogen-activated protein kinase 7 (Homo sapiens) (Q13164 whole entry, looked up, the tested form may be a part): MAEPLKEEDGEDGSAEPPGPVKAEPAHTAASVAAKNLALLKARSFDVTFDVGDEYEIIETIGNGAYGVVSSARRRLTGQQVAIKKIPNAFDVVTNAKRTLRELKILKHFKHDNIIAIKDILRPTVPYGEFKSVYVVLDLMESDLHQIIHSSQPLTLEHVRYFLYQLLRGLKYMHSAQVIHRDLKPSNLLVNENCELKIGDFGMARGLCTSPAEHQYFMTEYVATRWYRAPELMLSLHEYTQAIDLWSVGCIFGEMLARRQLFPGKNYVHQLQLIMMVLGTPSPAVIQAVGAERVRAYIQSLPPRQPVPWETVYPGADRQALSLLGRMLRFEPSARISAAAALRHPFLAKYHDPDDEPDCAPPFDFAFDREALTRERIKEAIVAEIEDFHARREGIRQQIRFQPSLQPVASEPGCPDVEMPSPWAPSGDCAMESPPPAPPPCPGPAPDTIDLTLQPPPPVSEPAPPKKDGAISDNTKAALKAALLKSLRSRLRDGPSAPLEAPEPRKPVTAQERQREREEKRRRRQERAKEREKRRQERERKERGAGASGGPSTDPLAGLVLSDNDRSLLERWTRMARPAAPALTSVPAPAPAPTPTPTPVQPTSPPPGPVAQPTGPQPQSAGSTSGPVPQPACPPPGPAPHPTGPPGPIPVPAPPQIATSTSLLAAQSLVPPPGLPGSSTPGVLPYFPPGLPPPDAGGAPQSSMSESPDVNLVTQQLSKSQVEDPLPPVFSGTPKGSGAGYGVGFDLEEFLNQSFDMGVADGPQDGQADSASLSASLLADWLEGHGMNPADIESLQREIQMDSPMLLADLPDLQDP

One may read the viability as a read-out of living cells in per cent, often relative to untreated cells. Usually inhibition stands for the relative decrease from the control value, in per cent. Regarding `c1ccc2c3c([nH]c2c1)CNCC3`, in test [1], the parasite load remaining was 59.9% (inactive). Also, the viability in test [1] was 85.2%. In addition, the fluorescence ratio was 0.93 (inactive) in test [2] and 0.91 (inactive) in [5]. Moreover, the inhibition in test [3] was 0.66% (inactive); in test [4], 5.12% (inactive); in [7], -0.853% (inactive). The z-score in test [6] was -0.415 (inactive); in test [10], -0.425 (inactive). Moreover, the mean signal in [8] was 258 (inactive). Also, the results for the fold change in [9] (stronger effect = lower value) and in test [9] (setting [22]) were 0.984 (inactive) and 1.28, respectively. In addition, the cell count came to 7470 in test [9] (setting [23]) and 7600 in [9] (setting [24]). Also, the log fold change Tl+ flux was -0.00245 (inactive) in the test on F380Y; -0.00595 (inactive) in the test with F380Y/beta1; -0.0184 (inactive) with F380Y/beta2Delta; -0.0163 (inactive) in the test on F380Y/beta4; 0.00353 (inactive) in [11]; 0.0253 (inactive) with R275C. Moreover, the log fold change Tl+ flux was -0.0273 (inactive) in the test with R275C/beta1, -0.0332 (inactive) in the test with R275C/beta2Delta, -0.016 (inactive) in the test with R275C/beta4 and -0.0345 (inactive) in the test on R275C/Slo1WT/beta2.
`c1cncc([C@@H]2CCCCN2)c1`: in test [7], the inhibition is 4.92% (inactive).
For `CCC1C2CC3C4N(C)c5ccccc5C45CC(C2C5O)N3C1O` (configuration not stated), the inhibition in test [7] is 6.73% (inactive).
Usually remaining activity stands for the signal under treatment as a percentage of the control signal. In the case of `Cc1nccc2c1[nH]c1ccccc12`, the period change in [12] is 0.11 h (inactive). The survival in test [13] was 12.2 (inactive). In [1], the parasite load remaining is 94.4% (inactive) and 63.5% (inactive). Besides, the viability in test [1] was 116% and 79%. Moreover, the inhibition in test [14] is -1% (inactive); in test [7] it was -8.63% (inactive). For the same compound, in test [15], the fluorescence ratio (interference) was 1 (inactive). In [16] (actives lie on both sides), the red/green cell ratio (normalised) is 0.96 (inactive). Also, the normalised cell number in [16] (measured here: epithelial PC-3E GFP cell survival) came to 0.91; in test [16] (measured here: mesenchymal TEM4-18 mCherry cell survival), 0.87. For the same compound, the results for the remaining activity in test [17] and in test [19] were 108% (inactive) and 99.4% (inactive), respectively. The activity remaining in test [18] is 102% (inactive). Besides, the fold change was 0.91 (inactive) and 0.859 (inactive) in test [9] (stronger effect = lower value); 0.856 (inactive) in [9] (stronger effect = lower value, cell number ratio, induced over uninduced); 1.74 and 1.56 and 1.32 in [9] (setting [22]). Also, the cell count in [9] (setting [23]) was 8890 and 7490 and 7920; in test [9] (setting [24]) it was 9780 and 8760 and 9220. Also, the compound was classed as inactive in [20]. For the same compound, the luciferase signal in [21] was 132 AU (inactive). For the same compound, in test [10], the z-score was -0.38 (inactive) and -0.595 (inactive).

The values above are taken from PubChem BioAssay.
